Source: PubChem (National Center for Advancing Translational Sciences (NCATS))
D2 ag-1: activates the human D2 dopamine receptor. DiscoveRx PathHunter D2 beta-arrestin, luminescence, 90 min; 100% = 57 uM dopamine signal. activation, % (test concentration not listed). AID 624465. P14416. 0.084% of 360,000 active; in the data active = activation above about 40%; inconclusive = between about 15% and that limit
Target sequence (P14416 whole entry, looked up): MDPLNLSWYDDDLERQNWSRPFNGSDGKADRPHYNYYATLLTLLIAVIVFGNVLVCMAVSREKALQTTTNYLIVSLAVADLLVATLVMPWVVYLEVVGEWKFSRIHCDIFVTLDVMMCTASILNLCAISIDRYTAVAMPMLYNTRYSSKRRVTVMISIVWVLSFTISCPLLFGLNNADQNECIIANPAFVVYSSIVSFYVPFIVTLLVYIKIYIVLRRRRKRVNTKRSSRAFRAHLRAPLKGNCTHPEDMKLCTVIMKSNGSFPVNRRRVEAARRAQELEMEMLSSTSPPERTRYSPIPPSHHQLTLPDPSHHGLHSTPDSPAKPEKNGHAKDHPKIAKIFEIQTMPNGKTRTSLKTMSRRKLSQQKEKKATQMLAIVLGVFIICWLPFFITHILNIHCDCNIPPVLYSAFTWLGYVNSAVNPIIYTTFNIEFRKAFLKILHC
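DiscoveRx PathHunter D2 beta-arrestin cells (2,100/well) attached overnight, then compound-stimulated 90 min at 37 C in HBSS/10 mM HEPES/0.1% Tween-20 buffer; beta-galactosidase complementation read by luminescence after 1 h at ambient temperature. Dopamine 57 uM final (EC100) as control.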
D2 PAM-1: positive allosteric modulators of human D2 dopamine receptor; P14416; DiscoveRx D2 beta-arrestin cells, luminescence, 90 min; 100% = 57 uM dopamine signal; potentiation, % (concentration not given with the values); 0.23% of 360,000 active; AID 624464; in the data active = potentiation above about 50%; inconclusive = mostly about 30% to 49%
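PathHunter D2 cells, attached overnight at 37 deg C, received compound in DMSO plus dopamine at EC20 (50 nM final) for 90 min at 37 deg C. Beta-arrestin recruitment was read as luminescence after 1 h with detection reagent at ambient temperature.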
D2 PAM-2: D2 dopamine receptor (human) potentiation. P14416. 0.34% of 340,000 active. HEK293 T-REx D2, calcium flux, EC20 dopamine potentiation. potentiation, % at 10 µM. AID 485347;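 active = potentiation over 3 SD above the plate norm, cut at about 30% in these data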; note: 0% is about no effect
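Tetracycline-induced HEK293 T-REx cells force-coupled to calcium signalling expressed D2; compounds were pin-added after a 10 s baseline, read kinetically 180 s, then an EC20 dopamine challenge followed with a further 180 s calcium read.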
D2 antagonist: antagonists of human D2 dopamine receptor; P14416; HEK293 TREx D2 cells, calcium flux, dopamine EC80; inhibition, % at 10 µM; 2% of 340,000 active; AID 485344; in the data active = inhibition above about 30%; inactive = below that, where a call was filed; note: 0% is about no effect
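In this primary screen, negative modulation is detected by tracking calcium flux after an EC80 dopamine challenge in inducible HEK293 T-REx D2 cells preexposed to test compound for 180 s.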
D2 ag-2: D2 dopamine receptor (human) agonism; P14416; activation, % at 2 µM; AID 485358; 0.53% of 340,000 active; HEK293 T-REx D2 cells, calcium flux agonist mode;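 active = activation over 3 SD above normal in the single-dose calcium agonist read, cut at about 30% in these data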; note: 0% is about no effect
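Tetracycline-induced HEK293 T-REx cells with force-coupled D2 receptor, plated overnight at 30 C, loaded with no-wash calcium dye. After a 10 s baseline, compound was pin-added and calcium flux read kinetically for 180 s; calcium rises flagged agonists.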
Starred values were filed as active, the others as inactive. In the library only some 2.4% were active in any assay of this set; here they are far more common.

Screening C#CCn1c(=NC(=O)c2ccc(S(=O)(=O)N3CCCc4ccccc43)cc2)sc2cc(S(N)(=O)=O)ccc21 returned D2 ag-1 -1, D2 PAM-1 -23, D2 PAM-2 11, D2 antagonist 48* and D2 ag-2 3.
For CN1CCN(CCCC(=O)c2ccc(F)cc2)CC1 the results were D2 ag-1 -4, D2 PAM-1 -52, D2 PAM-2 -20, D2 antagonist 21 and D2 ag-2 -1.
COc1ccc(OC)c(NC(=O)c2cnn(-c3ccc(C)cc3)c2C2CCNCC2)c1 was read as D2 PAM-2 -6 and D2 ag-2 0.
Cc1ccc(C(=O)N2CCN(c3ccccc3O)CC2)cc1S(=O)(=O)N1CCCCC1 was read as D2 ag-1 -1 and D2 PAM-1 -23.
`CCc1nnc(NC(=O)c2ccc(OC)c(S(=O)(=O)N3CCCC3)c2)s1` gave D2 ag-1 0, D2 PAM-1 -5, D2 PAM-2 23, D2 antagonist -7 and D2 ag-2 0.
`N#CCCN1CCN(Cc2cc(-c3ccccc3)ccc2O)CC1` gave D2 ag-1 -1, D2 PAM-1 -10, D2 PAM-2 -30, D2 antagonist 65* and D2 ag-2 0.
Screening COC(=O)c1cc(C(=O)OC)cc(-n2c(C)cc(C(=O)CC#N)c2C)c1 returned D2 ag-1 -2, D2 PAM-1 -1, D2 PAM-2 13, D2 antagonist 33* and D2 ag-2 0.
For CCOC(=O)c1scc(-c2ccccc2)c1S(=O)(=O)Nc1cc(Cl)c(OC)cc1OC the results were D2 PAM-2 -8 and D2 ag-2 0.
CCN(CC)S(=O)(=O)c1ccc(NC2CCN(Cc3ccccc3)CC2)nc1 was read as D2 ag-1 -1, D2 PAM-1 -7, D2 PAM-2 17, D2 antagonist 36* and D2 ag-2 0.
CC1CN(C(=O)CCC(=O)NCCCN2CCN(Cc3ccccc3)CC2)c2cc(Cl)ccc2O1 (stereo not drawn) was read as D2 ag-1 -12, D2 PAM-1 -34, D2 PAM-2 -32, D2 antagonist 37* and D2 ag-2 1.
CC(=O)Nc1cc[n+](C(C)C(=O)c2ccccc2)cc1 (stereo not drawn) was read as D2 ag-1 -7, D2 PAM-1 -5, D2 PAM-2 -10, D2 antagonist 5 and D2 ag-2 2.
COc1ccccc1N1CCN(CCCn2c(=S)[nH]c3ccccc3c2=O)CC1 was read as D2 ag-1 2, D2 PAM-1 -36, D2 PAM-2 -30, D2 antagonist 82* and D2 ag-2 9.
Screening O=C(Nc1ccccc1)c1ccc2nc(-c3ccco3)c(-c3ccco3)nc2c1 returned D2 ag-1 7, D2 PAM-1 inconclusive, D2 PAM-2 25, D2 antagonist 1 and D2 ag-2 -2.
Screening O=C(O)c1ccc(NS(=O)(=O)c2cc(C(=O)O)ccc2Br)cc1 returned D2 ag-1 7, D2 PAM-1 70*, D2 PAM-2 1, D2 antagonist 1 and D2 ag-2 0.
Screening Cc1cc(NC(=O)Nc2ccc(F)cc2F)n(C)n1 returned D2 ag-1 -4, D2 PAM-1 -10, D2 PAM-2 -5, D2 antagonist 13 and D2 ag-2 6.
O=C(COC(=O)CNC(=O)c1ccco1)Nc1ccccc1OC(F)F was read as D2 ag-1 -3, D2 PAM-1 -6, D2 PAM-2 -4, D2 antagonist 16 and D2 ag-2 -6.
Screening COc1ccc(C(=O)N2CCC(C(=O)N3CCN(c4ccc(OC)cc4)CC3)CC2)cc1 returned D2 ag-1 -1, D2 PAM-1 2, D2 PAM-2 3, D2 antagonist 5 and D2 ag-2 1.
For CCNc1ccc(S(=O)(=O)N2CCOCC2)cc1NCC(=O)Nc1cccc(Br)c1 the results were D2 ag-1 -1 and D2 PAM-1 -18.
Screening CCn1ccc2cc(S(=O)(=O)N3CCCN(C(=O)NCC(=O)OC)CC3)ccc21 returned D2 PAM-2 -4.
For Cc1ccc(/C=C/C(=O)c2ccc([N+](=O)[O-])o2)cc1 the results were D2 ag-1 10, D2 PAM-1 54*, D2 PAM-2 7, D2 antagonist 1 and D2 ag-2 1.
For Cc1cc2nc(-c3ccc(NC(=O)C(C)C)cc3)oc2cc1C the results were D2 ag-1 -2, D2 PAM-1 7, D2 PAM-2 1, D2 antagonist 32* and D2 ag-2 0.
For CCC1CCCCN1CCCNC(=O)CSc1nc2nc(C)c(Cc3ccccc3)c(C)n2n1 (stereo not drawn) the results were D2 ag-1 -2, D2 PAM-1 -10, D2 PAM-2 8, D2 antagonist -24 and D2 ag-2 1.
Screening Cc1ccc(-c2c[n+](CC(=O)Nc3ccccc3C)c3n2CCC3)cc1 returned D2 ag-1 -2, D2 PAM-1 -29, D2 PAM-2 -22, D2 antagonist 28 and D2 ag-2 0.
For O=C(NCc1ccccc1Cl)c1cc2cccc3c2n1CCS3 the results were D2 PAM-2 9 and D2 ag-2 0.
Cc1ccc(NC(=O)Cn2nc(C(F)(F)F)c3c2CCCC3)cc1 was read as D2 PAM-2 3 and D2 ag-2 0.
COc1ccc(NC(=O)CSc2[nH]c(=O)cc(C)c2C#N)cc1OC was read as D2 ag-1 -1, D2 PAM-1 0, D2 PAM-2 11, D2 antagonist 34* and D2 ag-2 0.
For COc1cc(NC(=O)Cn2nnnc2-c2ccccc2F)cc(OC)c1OC the results were D2 PAM-2 -1 and D2 ag-2 -1.
